High-throughput results from PubChem BioAssay.
A selection: hits, their analogues and other compounds. The true share with any hit is near 12%.
TDP1 block – TDP1 (human) enzyme inhibition; Q9NUW8; Potency, µM (highest dose often 130 µM), inactives show top-dose activity change, negative = inhibition, usual class: inhibitors; 350,000 tested, 0.28% active; recombinant TDP1, AlphaScreen DNA substrate cleavage; note: % is set by controls: 0 for no effect and ±100 for the full control effect; nearly all actives have a fitted effect of over 40% in size
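E. coli-derived human Tdp1, 1 nM final. Cpd preinc 15 min RT; substrate 15 nM final, 5 min RT; AS bead mix 10 ug/ml final, 10 min RT. Signal loss = tyrosine-FITC cleavage. No-enzyme wells = max signal.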
JMJD2A Tudor inh – blocks the human JMJD2A Tudor domain | AlphaScreen JMJD2A-Tudor / H3K4me3 peptide binding | Potency, µM (top dose mostly 114 µM), for inactives: at the highest dose activity change, negative = inhibition, actives largely listed as inhibitors | 390,000 tested, 4.4% active; note: % is set by controls: 0 for no effect and ±100 for the full control effect; nearly all actives have a fitted effect of over 50% in size
Target sequence (O75164 whole entry, looked up, the tested form may be a part): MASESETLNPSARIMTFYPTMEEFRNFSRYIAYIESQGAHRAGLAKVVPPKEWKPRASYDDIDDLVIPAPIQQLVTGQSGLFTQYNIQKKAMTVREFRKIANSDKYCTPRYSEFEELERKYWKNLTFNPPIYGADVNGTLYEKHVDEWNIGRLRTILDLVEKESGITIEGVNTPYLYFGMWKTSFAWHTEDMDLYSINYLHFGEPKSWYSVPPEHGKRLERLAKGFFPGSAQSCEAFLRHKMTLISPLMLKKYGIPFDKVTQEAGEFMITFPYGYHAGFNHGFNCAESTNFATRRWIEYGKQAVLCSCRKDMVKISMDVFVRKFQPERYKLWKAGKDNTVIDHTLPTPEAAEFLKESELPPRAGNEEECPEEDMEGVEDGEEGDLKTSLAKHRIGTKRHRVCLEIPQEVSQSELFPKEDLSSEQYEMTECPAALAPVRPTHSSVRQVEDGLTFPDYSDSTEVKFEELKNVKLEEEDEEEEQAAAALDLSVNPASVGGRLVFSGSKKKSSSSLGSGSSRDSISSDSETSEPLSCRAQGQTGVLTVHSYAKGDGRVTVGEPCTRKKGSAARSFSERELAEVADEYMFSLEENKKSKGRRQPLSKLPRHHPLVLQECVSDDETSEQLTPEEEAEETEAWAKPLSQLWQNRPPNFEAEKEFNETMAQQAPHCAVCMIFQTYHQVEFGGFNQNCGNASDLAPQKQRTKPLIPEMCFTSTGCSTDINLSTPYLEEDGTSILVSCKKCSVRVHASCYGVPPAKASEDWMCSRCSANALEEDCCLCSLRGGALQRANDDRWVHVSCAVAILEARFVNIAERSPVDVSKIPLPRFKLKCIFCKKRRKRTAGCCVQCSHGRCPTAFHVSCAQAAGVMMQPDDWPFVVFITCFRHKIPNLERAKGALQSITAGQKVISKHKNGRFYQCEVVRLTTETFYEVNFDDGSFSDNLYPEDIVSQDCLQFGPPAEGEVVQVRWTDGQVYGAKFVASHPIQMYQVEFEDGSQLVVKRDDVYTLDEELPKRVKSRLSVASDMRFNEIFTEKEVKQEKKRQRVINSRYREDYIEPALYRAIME
HP1b binding inh – HP1-beta chromodomain-methylated histone interaction inhibition | AlphaScreen HP1-beta / biotin-H3K9me3 peptide binding | Potency, µM (top dose mostly 114 µM), without a hit: top-dose activity change, negative = inhibition, hits mostly inhibitors | 390,000 tested, 0.56% active; note: nearly all actives have a fitted effect of over 70% in size
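HP1-beta protein (50 nM final) preincubated 30 min at room temperature with biotinylated H3(1-18)K9me3 peptide (50 nM) in PBS pH 7.4, 0.01% Tween-20, then compound added for 30 min. AlphaScreen streptavidin donor/nickel chelate acceptor beads (10 ug/mL final), 30 min dark, luminescence read.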
G9a block – blocks human histone lysine methyltransferase G9a; Q96KQ7; G9a H3K9 monomethylation, AlphaScreen, 2 h; Potency, µM (doses to about 102 µM), for the others: at the top dose activity, negative = inhibition, hits mostly inhibitors; 350,000 tested, 8.8% active; note: % is set by controls: 0 for no effect and ±100 for the full control effect; nearly all actives have a fitted effect of over 75% in size
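Compounds were preincubated with 20 nM G9a for 15 min, after which biotinylated H3K9 peptide (500 nM) and SAM (20 uM) started a 2 h room-temperature reaction. Monomethylated product was quantified by antibody-based AlphaScreen chemiluminescence.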
Sfp inh – inhibitors of Bacillus subtilis Sfp phosphopantetheinyl transferase. Q9F4F7. Biochemical Sfp PPTase activity, qHTS. Potency, µM, without a hit: largest response in the series, negative = inhibition, hits mostly inhibitors. 310,000 tested, 3.5% active;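 note: the enzyme is Sfp with the accession as filed and its product quenches rhodamine fluorescence; 0% = enzyme reaction without inhibitor and -100% = no enzyme wells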
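Step 1, compound plus 15 nM Sfp-PPTase, 15 min, room temperature. Step 2, add rhodamine-CoA (5 uM) and BHQ-2-YbbR (12.5 uM). Step 3, read 525/598 nm fluorescence at 0 and 30 min.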
BAZ2B block – BAZ2B (human) inhibition; 360,000 tested, 4.4% active; Potency, µM (highest dose often 114 µM), inactives show top-dose activity change, negative = inhibition, actives largely listed as inhibitors; AlphaScreen BAZ2B-H3K14Ac peptide displacement; Q9UIF8; note: % is set by controls: 0 for no effect and ±100 for the full control effect; nearly all actives have a fitted effect of over 60% in size
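Compounds, titrated to a top concentration of 110 uM, were incubated 30 min at room temperature with preformed BAZ2B/acetyl-K14 H3 peptide complex (50 nM each). Proximity signal was measured by AlphaScreen after 20 min with beads.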
* hit, by the source's call; i = inactive; ? = inconclusive; nt = no result given; [ ] = dose if it differs, or a comment. Calls come from the whole dose curve; as a rule, active = well fitted curve in the direction sought with a large enough effect; inconclusive = small, poorly fitted or top-dose-only effect, or another doubt; inactive = no such curve, though single readings can be large; an effect the other way counts as inactive or inconclusive. Potency is the fitted concentration of half-maximal effect.

SMILES	TDP1 block	JMJD2A Tudor inh	HP1b binding inh	G9a block	Sfp inh	BAZ2B block
C/C=C\C=C/C(=O)Nc1cccc(C2=NOC3(C2)C[C@@H](C(N)=O)N(C(=O)CCCCC)C3)c1 (some centres undefined)	3.5%	79.4µM*	?	5.2%[12.7 µM]	25.1µM*	-4.3%
Cc1ccc(C)c(CSc2nnc(-c3ccccn3)n2N)c1	-2.1%	39.8µM*	25.6%	-24.0%[59 µM]	11.6%	nt
COC(=O)c1nnn(-c2ccc(Br)cc2)c1C(=O)OC	-5.0%	-5.8%	23.4%	-28.6%[59 µM]	nt	-35.3%
CCN(CC)c1ccc(/C=N/Nc2ccccc2)c(O)c1	7.8%	28.2µM*	15.8µM*	?	56.2µM*	44.7µM*
COc1ccc(-c2cc(C(=O)OCC(=O)NC(C)C)c3ccccc3n2)cc1	-0.6%	-6.9%	28.6%	-18.4%	-2.3%	2.9%
C=CCNCCCCOc1cccc(Br)c1	6.0%	0.708µM*	?	nt	44.7µM*	31.6µM*
NC(=O)c1c(NC(=O)c2cccnc2Cl)sc2c1CCCC2	0.0%	-3.4%	17.0%	17.8µM*	1.5%	-4.6%
CCOc1ccc(N2CC(NC(=O)C3CC3)CC2=O)cc1 (centres undefined)	-5.2%	-2.6%	16.7%	20.8%[59 µM]	nt	-4.0%
CCc1sc(-c2cc3cccc(OC)c3oc2=O)nc1-c1cc(C)ccc1C	-6.3%	36.9%[57.1 µM]	54.8%[57 µM]	nt	nt	nt
COc1ccc(-n2c(SCC(=O)N3CCc4ccccc43)nc3c([nH]c4ccccc43)c2=O)cc1	-1.1%	-9.4%	23.2%[57 µM]	0.1%[59 µM]	nt	1.0%
CCCN(CC1CC1)C(=O)CSc1ncnc2sccc12	-3.7%	-6.8%	55.1%	39.8µM*	-49.2%	1.8%
O=C(O)c1cccn2c(=O)c3ccccc3nc12	0.0%	79.4µM*	6.1%	?	6.7%	?
CN1CCN(C(=S)c2cn(Cc3ccccc3F)c3ccccc23)CC1	7.5%	?	2.1%	39.8µM*	-7.8%	?
CC(C)c1nc(=S)n(-c2ccccc2)[nH]1	-7.8%	6.31µM*	21.8%	10µM*	6.4%	-0.1%
CN(C)c1nc(-c2ccccc2)c2cnn(Cc3ccccc3)c2n1	15.8µM*	374.4%	i	i	?	373.0%
CC[N+](CC)(CC)CCOc1ccc(/C=C\c2ccccc2)cc1	9.9%[56.1 µM]	nt	nt	nt	?	nt
CCN(c1ccccc1)S(=O)(=O)c1ccc(OC)c(NC(=O)CNCCc2ccccc2)c1	-8.2%	0.891µM*	50.1µM*	?	16.2%	31.6µM*
Cc1nc2ncccn2c1-c1csc(Nc2ccc(S(N)(=O)=O)cc2)n1	nt	-14.6%	24.2%	nt	-19.8%	-1.7%
CSc1nsc(SCC(=O)Nc2ccccc2F)n1	nt	8.8%	21.0%	12.3%	5.3%	-1.8%
Cn1c(/N=C/c2c[nH]c3ccccc23)nc2ccccc21	9.8%	-2.3%[11.4 µM]	38.1%	26.2%	3.7%	2.8%
O=C(O)c1ccc(C(=O)C(=O)c2ccccc2)cc1	-5.6%	-1.4%	16.0%	79.4µM*	22.4%	-13.3%
Nc1cc(Cl)ccc1N1CCCCCC1	-2.5%	-24.0%	-14.0%	10µM*	-1.4%	-37.5%
CN(C)CCSc1nc(N)c2c3c(sc2n1)CN(C)CC3	-1.9%	-14.4%	10.2%	44.7µM*	11.9%	-7.1%
CCOc1ccc(C(=O)C(C)OC(=O)C2CCN(c3ccc(C(F)(F)F)cn3)CC2)cc1 (centres undefined)	-12.2%[0.505 µM]	25.5%	68.2%	56.2µM*	nt	15.6%
CN(CC(=O)NC1CC1)S(=O)(=O)c1cc(Cl)ccc1Cl	0.7%	-6.9%	23.7%	nt	-1.3%	-1.2%
SMILES	TDP1 block	JMJD2A Tudor inh	HP1b binding inh	G9a block	Sfp inh	BAZ2B block
COCCOC(=O)C1=C(C)NC2(O)c3ccccc3C(=O)C12O (centres undefined)	-1.2%	5.5%	59.6%	-33.3%[59 µM]	89.1µM*	-11.9%
C/C(=N\Nc1nc(C)cc(=O)[nH]1)C1CC1	5.5%	17.8µM*	40.5%	7.94µM*	39.8µM*	16.1%
CCS(=O)(=O)c1ccc2oc(SCC(=O)NC34CC5CC(CC(C5)C3)C4)nc2c1	1.4%	-12.3%	19.1%	-10.5%	-4.2%	56.2µM*
CCC(=O)Oc1c(Sc2ccc(Cl)cc2)c(C)nn1C(C)(C)C	5.9%	65.2%	81.7%	47.8%[59 µM]	nt	99.6%
O=C1/C(=C\c2ccco2)CCC/C1=C\c1ccco1	2.3%	44.7µM*	44.7µM*	?	11.2µM*	44.7µM*
CCC1(c2ccccc2)NC(=O)N(CC(=O)N(C)Cc2c(F)cccc2Cl)C1=O (centres undefined)	7.9%	-5.3%	28.7%	44.7µM*	6.5%	-15.2%
FC(F)(F)c1ccccc1-c1cncnc1NCc1ccccc1	nt	nt	nt	9.2%[0.501 µM]	-2.0%	nt
Cc1onc(-c2ccccc2)c1C(=O)Nc1ccc(S(=O)(=O)N2CCOCC2)cc1	-12.3%	-9.1%	-1.7%	50.1µM*	37.2%	5.3%
CN(C)c1cccc(S(=O)(=O)N2CCCN(S(=O)(=O)c3ccc4c(c3)OCCO4)CC2)c1	3.0%	?	nt	nt	nt	nt
CCOC(=O)C1=C(COc2ccccc2)NC(=O)NC1c1ccc2ccccc2c1 (centres undefined)	nt	-16.4%	25.9%	nt	nt	nt
CC/C=C\C/C=C\C/C=C\C/C=C\C/C=C\C/C=C\CCC(=O)O[C@H](COCCCCCCCCCCCCCCCC)COP(=O)([O-])OCC[N+](C)(C)C	6.2%	nt	nt	nt	2.6%	nt
CCOC(=O)c1cnc2ccc(OCC)cc2c1NCc1ccccc1OC	1.2%	45.9%	156.0%	27.1%[59 µM]	56.2µM*	48.8%
CC(C(=O)Nc1ccc2c(c1)OCO2)N(C)CC(=O)Nc1ccccc1Cl (centres undefined)	-0.3%	-8.4%	35.6%	nt	nt	nt
Cc1ccc(S(=O)(=O)N(Cc2cccc(Cl)c2)C(=O)N2CCN(C)CC2)cc1	nt	-4.8%	15.0%	2.5%[59 µM]	nt	-6.2%
N#CC1=CN(Cc2ccccc2)C=C(/C=N/Nc2ccccc2)C1	10.0%	?	0.5%	3.55µM*	-20.5%	-35.2%
O=C(O)c1c2c(nc3ccc(S(=O)(=O)N4CCC(C(=O)NC5CCCCCC5)CC4)cc13)CCCC2	4.6%	?	4.2%	39.8µM*	1.2%	50.1µM*
CC(C(=O)Nc1cccc([N+](=O)[O-])c1)N1C(=O)NC2(CCCC2)C1=O (centres undefined)	nt	0.7%	14.9%	-10.0%	13.5%	-20.9%
N#CCCn1cc(C(=O)Nc2ccc(C(=O)O)cc2)c(-c2cccc(Br)c2)n1	nt	-13.1%	25.3%	-9.7%[0.501 µM]	5.0%	8.1%
CCCCCNc1nc2sc3c(c2c(=O)n1-c1cccc(Cl)c1)CCN(C)C3	9.6%	-20.5%	-5.4%	50.1µM*	0.8%	-23.3%
COc1ccccc1C(CCNCc1ccc(N(C)C)cc1)c1ccc(OC(C)C)cc1 (centres undefined)	nt	12.6µM*	?	17.9%[2.33 µM]	-17.8%	10µM*
CCN(CC)S(=O)(=O)c1ccc2c(c1)N(CC(=O)NCCCN1CCN(c3cc(Cl)ccc3C)CC1)C(=O)CO2	9.0%	?	3.8%	-33.7%[59 µM]	nt	-36.1%
